This is an account of results in ChEMBL document CHEMBL1157539, “Thousands of chemical starting points for antimalarial lead identification” (Nature, 2010).

This assay concerns Plasmodium falciparum. As to the kind of experiment: GSK_TCMDC: Inhibition of Plasmodium falciparum 3D7 in whole red blood cells, using parasite LDH activity as an index of growth. Test compounds present at 2uM. The format is functional.
`Cc1ccc(C(=O)Nc2cccc([N+](=O)[O-])c2)cc1S(=O)(=O)N1CC(C)CC(C)C1` (centres undefined) returned an Inhibition of 100%. For `Cc1cc(O)c2c(c1)OC(C)(C)C=C2C1=CCN(Cc2ccccc2)CC1` the value was 96%; for `CN(C)CCOC(=O)C1(O)CCC2CC1C2(C)C.Cl` (centres undefined), 95%.

With `COc1cccc(C(=O)N2CCOC(CCN3CCC(c4ccccc4)CC3)(c3ccc(Cl)c(Cl)c3)C2)c1` (centres undefined), the Inhibition amounted to 87%. Take `CC(=O)Nc1ccc(CNCCc2ccc(NC(=O)c3cc(Cl)cc(Cl)c3)cc2)cc1`: the Inhibition turned out to be 100%.

In turn, `Nc1ccnc(N2CCC(CCOc3cc(C(F)(F)F)nc4c(C(F)(F)F)cccc34)CC2)c1` had an Inhibition of 98%. As for `CNc1ccc(CNCc2ccc(-c3ccc(-c4nc5cc(C(F)(F)F)ccc5[nH]4)cc3)cc2)cc1.O=C(O)C(F)(F)F`, the Inhibition is given as 100%. As for `Cc1ccc2sc(N3CCN(C(=O)c4ccc([N+](=O)[O-])o4)CC3)nc2c1C`, the Inhibition turned out to be 90%.

On to `N#Cc1cccc(NC(=O)c2cccc(S(=O)(=O)NC3CCN(CC4CCCCC4)C3)c2)c1.O=C(O)C(F)(F)F` (centres undefined), for which the Inhibition is 100%.

Consider `Cc1cc(CNCCCCCCNCc2ccc(Cl)cc2)ccc1O`, for which the Inhibition is reported as 96%. Compound `Cc1ccccc1Nc1nc(NCCCO)c2ccccc2n1.Cl` showed an Inhibition of 83%. Take `CC[C@@]1(O)C(=O)OCc2c1cc1n(c2=O)Cc2c-1nc1cc3c(cc1c2CN1CCN(C)CC1)OCCO3.Cl`: the Inhibition was determined as 98%. As for `Cl.O=c1cc(NCCCNCc2ccc(Cl)c(Cl)c2)[nH]c2ccc(Cl)cc12`, the Inhibition is 100%. The result for `Fc1ccc2[nH]c(-c3cccc(-c4ccc(CN5CCCCC5)cc4)c3)nc2c1.O=C(O)C(F)(F)F` reads 99%.

The term Inhibition denotes the relative decrease from the control value, in per cent. Low values mean little suppression, high ones strong suppression.
